Data from PubChem BioAssay AID1159580 (chemical genetic matrix, 2015).
Values joined by “and” are separate entries in the source; they are usually repeats but may differ in a detail not shown here. Equal values may be shown once. Out of some 5,500 compounds screened, about 2,000 (36%) were called active. Roughly 18% stayed inconclusive and do not appear here. Rule as the data show it: active = normalized growth mostly below about 0.91 (no sharp cut-off); inconclusive = no clear call, values can overlap the other calls; inactive = mostly above about 0.92. The list shows a part of the results.

Experiment: chemical genetic growth profiling, strain panel (AID 1159580);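 also: tested at 20 µM; growth read once vehicle control cultures reached saturation at 30 °C; 1 = growth at the plate median or of vehicle wells; lower values mean less growth of the strain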
Conditions: S. cerevisiae deletion strains, growth OD

Measured: normalized growth

CC1=C2C(O)C(=O)OC3CC4C(C)(C)C(=O)C=C[C@]4(C)C(CC1)[C@]23C (stereo partly specified)
inactive: locus YAL021C, strain ccr4, hits give low values 1.01 | locus YAL026C, strain drs2, hits give low values 1.02 | locus YAL030W, strain snc1, hits give low values 1.01 | locus YBL061C, strain skt5, hits give low values 1.01 | locus YBR009C, strain hhf1, hits give low values 1 | locus YBR021W, strain FUR4, hits give low values 0.994 | locus YBR023C, strain chs3, hits give low values 1.02 | locus YBR171W, strain sec66, hits give low values 1.01 | locus YBR229C, strain ROT2, hits give low values 1.02 | locus YBR231C, strain swc5, hits give low values 1 | locus YBR279W, strain paf1, hits give low values 1 | locus YCL011C, strain gbp2, hits give low values 1.01 | locus YCL016C, strain dcc1, hits give low values 1.01 | locus YCL029C, strain bik1, hits give low values 1 | locus YCL061C, strain MRC1, hits give low values 1 | locus YCL069W, strain vba3, hits give low values 1 | locus YCR088W, strain abp1, hits give low values 1.01 | locus YDL005C, strain med2, hits give low values 1.02 | locus YDL035C, strain GPR1, hits give low values 1.03 | locus YDL040C, strain nat1, hits give low values 1.01 | locus YDL074C, strain BRE1, hits give low values 1.07 | locus YDL101C, strain DUN1, hits give low values 1.04 | locus YDL134C, strain PPH21, hits give low values 1.04 | locus YDL185W, strain tfp1, hits give low values 1.02 | locus YDL192W, strain arf1, hits give low values 1.02 | locus YDR001C, strain nth1, hits give low values 1 | locus YDR069C, strain doa4, hits give low values 1.02 | locus YDR101C, strain arx1, hits give low values 0.99 | locus YDR137W, strain rgp1, hits give low values 1.12 | locus YDR159W, strain sac3, hits give low values 1.03 | locus YDR162C, strain NBP2, hits give low values 1.04 | locus YDR195W, strain ref2 0.986 | locus YDR297W, strain sur2, hits give low values 1.02 | locus YDR318W, strain mcm21, hits give low values 1.02 | locus YDR334W, strain swr1, hits give low values 1 | locus YDR335W, strain msn5, hits give low values 1 | locus YDR388W, hits give low values 1.02 | locus YDR392W, strain spt3, hits give low values 1.03 | locus YDR502C, strain sam2, hits give low values 1.04 | locus YEL003W, strain gim4, hits give low values 1 | locus YEL037C, strain rad23, hits give low values 1 | locus YEL061C, strain CIN8 (second series), hits give low values 1.01 | locus YER015W, strain faa2, hits give low values 1.01 | locus YER016W, strain bim1, hits give low values 1.02 | locus YER110C, hits give low values 1.02 | locus YER111C, strain swi4, hits give low values 1.02 | locus YER155C, strain BEM2 (second series), hits give low values 1.01 | locus YER155C, strain BEM2, hits give low values 1 | locus YER167W, strain BCK2, hits give low values 1 | locus YFR010W, strain ubp6, hits give low values 1.01 | locus YGL078C, strain dbp3, hits give low values 1.05 | locus YGL086W, strain mad1, hits give low values 1.01 | locus YGL167C, strain pmr1, hits give low values 1.02 | locus YGL173C, strain kem1, hits give low values 1.03 | locus YGL227W, strain vid30, hits give low values 1.01 | locus YGL240W, strain doc1, hits give low values 1 | locus YGL248W, strain PDE1, hits give low values 1.02 | locus YGL253W, strain hxk2, hits give low values 1.02 | locus YGR078C, strain PAC10, hits give low values 1.05 | locus YGR135W, strain pre9, hits give low values 1.07 | locus YGR252W, strain gcn5, hits give low values 1.13 | locus YHR013C, strain ard1, hits give low values 1.04 | locus YHR027C, strain rpn1, hits give low values 1.02 | locus YHR030C, strain SLT2, hits give low values 1.01 and 1.04 | locus YHR079C, strain IRE1 (second series), hits give low values 1.01 | locus YHR079C, strain IRE1, hits give low values 1.02 | locus YHR094C, strain hxt1, hits give low values 1.01 | locus YHR129C, strain ARP1, hits give low values 1.02 | locus YHR142W, strain chs7, hits give low values 1.01 | locus YHR200W, strain rpn10, hits give low values 1.02 | locus YIL066C, strain RNR3, hits give low values 1.02 | locus YIL073C, strain SPO22, hits give low values 1.06 | locus YIL125W, strain kgd1, hits give low values 0.995 | locus YIR030C, strain dcg1, hits give low values 1.02 | locus YJL092W, strain hpr5, hits give low values 1 | locus YJL095W, strain BCK1 (second series), hits give low values 1.01 | locus YJL095W, strain BCK1, hits give low values 1.07 and 1.03 | locus YJL115W, strain asf1, hits give low values 1.01 | locus YJL129C, strain trk1, hits give low values 1.03 | locus YJL134W, strain LCB3, hits give low values 1.01 | locus YJL154C, strain vps35, hits give low values 1.02 | locus YJL164C, strain tpk1, hits give low values 1.01 | locus YJL166W, strain qcr8, hits give low values 1.01 | locus YJL168C, strain set2, hits give low values 1.02 | locus YJL187C, strain SWE1 (second series), hits give low values 1.05 | locus YJL187C, strain SWE1, hits give low values 1.01
